According to PubChem BioAssay (NCI):
This is part of a sample that, as a whole, favours compounds with a hit. Of some 79,000 tested, about 15% had one in any assay. Rule as the data show it: active = growth inhibition above about 70%; inactive = the rest.

Columns and labels:
[1] = NCI Yeast Anticancer Drug Screen. Data for the rad50 strain (AID 155);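 also: 0% = growth of vehicle-only cultures of the same strain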; conditions: S. cerevisiae rad50 strain growth inhibition; at 50.0 µM; active compounds read high
Summary of the method: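 Genetically altered yeast (DNA repair pathway); compound treatment; growth inhibition vs vehicle ctrl.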

[2] = NCI Yeast Anticancer Drug Screen. Data for the mec2-1 strain (AID 157); conditions: S. cerevisiae mec2-1 strain, at 50.0 µM, active compounds read high
Summary of the method: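 Each compound was tested on mec2-1 yeast, a strain altered in DNA damage repair or cell cycle control. Growth inhibition is reported relative to vehicle.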

[3] = NCI Yeast Anticancer Drug Screen. Data for the sgs1 mgt1 strain (AID 161);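 also: 0% = growth of cultures given vehicle only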; conditions: S. cerevisiae sgs1 mgt1 strain, at 50.0 µM, active compounds read high
Summary of the method: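 Inhibition of yeast growth, normalised to vehicle-treated controls, is reported for a strain bearing genetic alterations in DNA damage repair.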

[4] = NCI Yeast Anticancer Drug Screen. Data for the cln2 rad14 strain (AID 165);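 also: 0% = growth equal to vehicle treated cultures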; conditions: S. cerevisiae cln2 rad14 strain, at 50.0 µM, active compounds read high
Summary of the method: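 Test compounds were added to cln2 rad14 yeast cultures; inhibition of growth was then determined by comparison with vehicle treatment.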

[5] = NCI Yeast Anticancer Drug Screen. Data for the bub3 strain (AID 167); conditions: S. cerevisiae bub3 mutant strain, at 50.0 µM, active compounds read high
Summary of the method: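 Yeast carrying a defined mutation is treated with each compound, and growth is compared with that of vehicle-exposed cells to give inhibition.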

[6] = NCI Yeast Anticancer Drug Screen. Data for the mlh1 rad18 strain (AID 175); conditions: S. cerevisiae mlh1 rad18 strain growth inhibition; at 50.0 µM; active compounds read high
Summary of the method: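 Inhibition values reflect reduced growth of mutant yeast versus vehicle-treated controls following compound exposure; the mutations affect DNA damage repair.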

Measured: growth inhibition

CN(CCC[N+](C)(C)C)C(=O)C(c1ccccc1)c1ccccc1
inactive: [1] 45% | [2] -0.25% | [3] 19.2% | [4] -9.55% | [5] 6.35% | [6] 2.7%

Cc1cccc[n+]1C1CCc2ccccc2C1=O (configuration not stated)
inactive: [1] 1.5% | [2] 10.7% | [3] 17.4% | [4] -23.1% | [5] -21.3% | [6] 4%

Cc1cc(C2(O)CCCc3ccccc32)[n+]([O-])cc1C (configuration not stated)
inactive: [1] -17.3% | [2] -2.9% | [3] -9.4% | [4] -4.8% | [5] 0.75% | [6] 2.75%

CCc1ccc(N=Nc2c(F)c(F)c(N(C)C)c(F)c2F)cc1
inactive: [1] -2.4% | [2] 7.7% | [3] 6.85% | [4] 4.1% | [5] 1.05% | [6] -1.25%

CN(C)c1ccc(N=Nc2cccc3ncccc23)cc1
inactive: [1] 2.1% | [2] 26.6% | [3] 67.5% | [4] 31.1% | [5] 65.5% | [6] 66%

C/C=C/c1nc2c(c(=O)n(C)c(=O)n2C)n1C
inactive: [1] -8.05% | [2] -8.2% | [3] -6% | [4] -28.8% | [5] 0.95% | [6] 7%

O=C1NC2(CCN(Cc3ccccc3)CC2)Nc2ccccc21
inactive: [1] -10.4% | [2] 1.6% | [3] -10.4% | [4] -24.1% | [5] 2.8% | [6] -6.75%

O=C(O)c1cc2ccccc2o1
inactive: [1] 11.6% | [2] 0.95% | [3] 16.9% | [4] 20.6% | [5] -2.6% | [6] 30%

Cc1ccc(CC(=O)C(=O)O)c([N+](=O)[O-])c1
inactive: [1] -9.7% | [2] 38.1% | [3] 4.5% | [4] -23.6% | [5] -17.9% | [6] 8.2%

COc1ccc(N)nn1
inactive: [1] 1.6% | [2] -6.9% | [3] -9.15% | [4] 7.5% | [5] 4.75% | [6] -10.2%

CC12CCC(C1)C(C)(C)/C2=N\O (configuration not stated)
inactive: [1] -16.2% | [2] -13.8% | [3] 2.55% | [4] 4.85% | [5] 0.05% | [6] 2.65%

C1C2CC3(CO3)C1C1OC21 (configuration not stated)
inactive: [1] -39.4% | [2] -13.8% | [3] -26.1% | [4] 3.85% | [5] -22.2% | [6] -10.8%

CCOC(=O)C1=CNC(C(=O)OCC)C1c1cccn1-c1ccc(Cl)cc1[N+](=O)[O-] (configuration not stated)
inactive: [1] 8.6% | [2] 16.8% | [3] 10.8% | [4] 29% | [5] 3.8% | [6] 40.8%

Oc1ccc(CCC2CCNCC2)cc1
inactive: [1] 7.75% | [2] 23.4% | [3] 7.7% | [4] -27.2% | [5] -11.1% | [6] -30.1%

COc1ccc(/C=C(\C(C)=O)C(=O)Nc2ccccc2)cc1
inactive: [1] 21.1% | [2] 16.4% | [3] 22.2% | [4] 39.1% | [5] 6.2% | [6] 25.4%

[N-]=[N+]=Nc1nc2c(N)ncnc2n1C1OC(CO)C(O)C1O (configuration not stated)
inactive: [1] 23.4% | [2] 16.4% | [3] 6.15% | [4] -22.8% | [5] -1.35% | [6] 20.9%

O=C1c2ccccc2C(=O)N1CC1(C(=O)O)NCCS1(=O)=O (configuration not stated)
inactive: [1] 3.3% | [2] -7.5% | [3] -22.3% | [4] 26.8% | [5] -48.9% | [6] 10.1%

O=C(C(=Cc1ccc(F)cc1)C(=O)c1ccccc1)c1ccccc1
inactive: [1] 1.75% | [2] 6.2% | [3] -12% | [4] 5.95% | [5] 3.35% | [6] 26.6%

N#Cc1c(N)[nH]c(=S)c(C#N)c1-c1ccccc1
inactive: [1] 45.9% | [2] 35.5% | [3] 47.4% | [4] 33.5% | [5] 31.4% | [6] 35.1%

CCCCSCC(N)C(=O)OC (configuration not stated)
inactive: [1] 19.1% | [2] -11.2% | [3] 4% | [4] -65.5% | [5] 3.75% | [6] 2.8%

O=C1CCCCCN1
inactive: [1] 18.5% | [2] 1.55% | [3] -9.95% | [4] -11.3% | [5] -5.1% | [6] 18.1%

COc1ccc2c(c1O)C1(CCN(C)C)CC(=O)CCC1C=C2 (configuration not stated)
inactive: [1] 13.2% | [2] -11.5% | [3] 9.55% | [4] 6.2% | [5] 25.5% | [6] 12.4%

CC/C(=C\c1ccccc1O)c1ccncc1
inactive: [1] 2.2% | [2] -8.5% | [3] 2.5% | [4] 1.85% | [5] 23.1% | [6] -0.65%

C/C(CCc1cccc([N+](=O)[O-])c1)=N\NC(N)=O
inactive: [1] -19.1% | [2] -10.5% | [3] -6.5% | [4] -1.95% | [5] 7.4% | [6] -29.5%

CCCCCCCCC(Nc1ccccc1)C(O)CCCCCCCC(=O)O (configuration not stated) (tested in a mixture with another compound)
inactive: [1] -0.1% | [2] 1.8% | [3] 7.5% | [4] -6.1% | [5] -7.35% | [6] 16.2%

CC1(C)OC2C(=O)C3COC(O3)C2O1 (configuration not stated)
inactive: [1] -10.7% | [2] -0.25% | [3] -25.1% | [4] -36% | [5] 0% | [6] 5.8%

O=C(CCc1nnc2s/c(=C\c3ccccc3)c(=O)n12)Nc1cc(Cl)ccc1Cl
inactive: [1] -30.9% | [2] -1.6% | [3] -18.4% | [4] 16.4% | [5] 4.95% | [6] -1.45%

O=C(O)c1cccc(Br)c1[N+](=O)[O-]
inactive: [1] -19.9% | [2] -7.9% | [3] -26.6% | [4] -36.1% | [5] -8.1% | [6] -5.9%

OC(c1ccccc1)(c1ccc(-c2ccccc2)cc1)c1cccc2ccccc12 (configuration not stated)
inactive: [1] 28.3% | [2] -14.2% | [3] 21.8% | [4] 9.2% | [5] -2.6% | [6] 5.35%

c1ccc2c(c1)ncn2C1CCCCO1 (configuration not stated)
inactive: [1] 4.7% | [2] -9.8% | [3] -16.8% | [4] 0.9% | [5] -7.45% | [6] -38.3%

O=C1NNC=Nc2ccc(cc2)S(=O)(=O)c2ccc(cc2)N=CNNC1=O
inactive: [1] 41.5% | [2] -1.9% | [3] -20.1% | [4] -9.15% | [5] -5.85% | [6] -45.9%

COC1OC2COC(C2O)C1OS(=O)(=O)c1ccc(C)cc1 (configuration not stated)
inactive: [1] -3.2% | [2] 9.7% | [3] 9.2% | [4] -46.1% | [5] -12.3% | [6] -13.3%

CCOc1ccc(NC(=O)CC2SC(N)=NC2=O)cc1 (configuration not stated)
inactive: [1] -15.2% | [2] -35.5% | [3] -1.9% | [4] 8.5% | [5] -2.8% | [6] -0.6%

CCOC(=O)c1ccc(NC(=O)Nc2ccccc2C(=O)OC)cc1
inactive: [1] 9.95% | [2] 0.35% | [3] 2.7% | [4] 9.55% | [5] 25.4% | [6] 7.4%

O=c1[nH]c(-c2ccccc2)nc2[nH]ncc12
inactive: [1] -3.2% | [2] -11.3% | [3] 23.1% | [4] 9.45% | [5] -7.4% | [6] 6.15%

CCC(/C=C\C(C)C1CCC2C3CC=C4CC(OC)CCC4(C)C3CCC12C)C(C)C (configuration not stated)
inactive: [1] 25.2% | [2] 5.1% | [3] -3.4% | [4] 20.6% | [5] -3.5% | [6] 9.05%

CNC(=O)Nc1ccc(OC)cc1OC
inactive: [1] 3% | [2] -6.2% | [3] -8.35% | [4] -66.5% | [5] 3.2% | [6] -18.6%

c1ccc2c(-c3ccncc3)c3ccccc3cc2c1
inactive: [1] 20.8% | [2] 2.6% | [3] 9.45% | [4] 0.45% | [5] 6.5% | [6] 20.3%

Cc1cc2c(=O)cc(-c3ccc(C(=O)O)cc3)oc2c(C(=O)O)c1C
inactive: [1] 7.1% | [2] 4.3% | [3] 22.8% | [4] 29.8% | [5] 5.7% | [6] 10.5%

CC1=C(C(=O)Nc2ccccc2C)C(c2ccccc2)C(C(=O)Nc2ccccc2C)=C(C)N1
inactive: [1] 10.7% | [2] 15.2% | [3] 9.25% | [4] 6.3% | [5] 16.3% | [6] 7.1%

C=CCC[P+](c1ccccc1)(c1ccccc1)c1ccccc1
inactive: [1] 37.2% | [2] 34.1% | [3] 28.2% | [4] -3.4% | [5] 9.1% | [6] 8.75%

Cc1ccccc1OCC1COCN(C(C)(C)CO)CO1 (configuration not stated)
inactive: [1] -11.1% | [2] -4.5% | [3] -5.5% | [4] 7.9% | [5] -13.9% | [6] 16.8%
